Data: PubChem BioAssay (EPA / NIEHS)
Inconclusive results are not listed. Activity calls are given as the source filed them. Rule for the calls: active = hit-call score of the fitted dose curve at least 0.9, where 1 is the maximum; inconclusive = response in the unintended direction; inactive = score below 0.9.

assay: ACEA_ER_AUC_viability: ACEA Biosciences xCELLigence Real-Time Cell Analysis on Estrogen Receptor Agonism for Viability (AID 2283782);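 note: hit means loss of impedance signal meaning reduced cell growth or viability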
In short: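 Read-out: real-time electrical impedance (RT-CES) area under curve, loss of signal taken as reduced viability, normalized to DMSO baseline. T-47D cells, charcoal-stripped serum medium, compounds up to 100 uM final, continuous exposure, 80 h.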

| SMILES | AC50 | outcome |
| --- | --- | --- |
| CC(C)C[C@H]1C(=O)N2CCC[C@H]2[C@]2(O)O[C@](NC(=O)[C@@H]3C=C4c5cccc6[nH]c(Br)c(c56)C[C@H]4N(C)C3)(C(C)C)C(=O)N12 | 4.31 µM (active) | – |
| CCN(CC)c1ccc2c(-c3ccccc3C(=O)O)c3ccc(=[N+](CC)CC)cc-3oc2c1 | 29.1 µM (active) | – |
| CC(C)(COC(=O)c1ccccc1)COC(=O)c1ccccc1 | 72.8 µM (active) | – |
| C=CCOC(=O)CCC1CCCCC1 | 75.5 µM (active) | – |
| Nc1cccc(S(=O)(=O)c2cccc(N)c2)c1 | – | inactive |
| Nc1nc2ccc([N+](=O)[O-])cc2s1 | 50 µM (active) | – |
| O=P(c1ccccc1)(c1ccccc1)c1ccccc1 | – | inactive |
| CCCCCCCCCCCCCCCC(=O)O | 84.3 µM (active) | – |
| CC(C)=CCCC(C)=CCCC(C)=CCO | 84.2 µM (active) | – |
| OCCN1CCNCC1 | – | inactive |
| Clc1cccc(Cl)n1 | – | inactive |
| COC(=O)c1ccc(C)cc1 | – | inactive |
| Nc1cc([N+](=O)[O-])ccc1O | 9.92 µM (active) | – |
| Cc1ccc(S)cc1 | – | inactive |
| CCCC(C)C=O (stereo not drawn) | 20.8 µM (active) | – |
| C=CC(C)(O)CCC=C(C)CCC=C(C)C (stereo not drawn) | 67.1 µM (active) | – |
| CC(=O)/C=C/C1=C(C)CCCC1(C)C | 9.92 µM (active) | – |

| SMILES | AC50 | outcome |
| --- | --- | --- |
| NCCNCCN | – | inactive |
| CC(=O)OCc1ccc2c(c1)OCO2 | – | inactive |
| CC1(C)[C@@H]2CC[C@@]1(C)[C@H](O)C2 | – | inactive |
| CC(CN1c2ccccc2Sc2ccccc21)N(C)C (stereo not drawn) | 17.2 µM (active) | – |
| CCCCCCC#CC(=O)OC | – | inactive |
| O=C(O)CCSCCC(=O)O | – | inactive |
| O=C(O)CCCCCCCCCCC(=O)O | 37.7 µM (active) | – |
| OCc1cccnc1 | – | inactive |
| CN(C)CCCN | – | inactive |
| NC(=O)c1ccccc1Cl | 27.1 µM (active) | – |
| CC1COc2ccccc2N1C(=O)C(Cl)Cl (stereo not drawn) | 4.69 µM (active) | – |
| CSc1nc(NC2CC2)nc(NC(C)(C)C)n1 | – | inactive |
| CCCCCC=CCC(=O)OC | – | inactive |
| CC(=O)[O][Al][O]C(C)=O | 9.92 µM (active) | – |
| CC(C)C1CCC(O)CC1 (stereo not drawn) | – | inactive |
| CCCCC(CC)COC(=O)/C=C\C(=O)OCC(CC)CCCC (stereo not drawn) | 27.4 µM (active) | – |
